Test results from PubChem BioAssay.
Calls of active or inactive are those of the source. Unless noted, how the calls were made is not given here.

Columns and labels:
[1] = resazurin metabolic signal in HepG2 cells – cell-based, resazurin fluorescence, 24 h, PK04 Diversity Set, profiling panel (AID 1172); conditions: HepG2 viability, higher = more signal
[2] = budding yeast growth changes without added modifier – OD600, strain BY4716, 24 h, basal condition, primary screen (AID 1173); conditions: S. cerevisiae BY4716 growth, OD600, 24 h; higher = more signal, called active from +8 up or from −8 down
[3] = viability profiling in MM1S myeloma cells – cell-based, resazurin fluorescence, basal, 24 h, PK04 Diversity Set, profiling panel (AID 1174); conditions: higher = more signal, called active from +8 up or from −8 down;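 further: MM1S multiple myeloma cell line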
[4] = target: Dihydroorotate dehydrogenase (quinone), mitochondrial (Plasmodium falciparum (isolate 3D7)) (UniProt Q08210); assay: inhibition of P. falciparum DHODH – biochemical, C-terminal His tag, absorbance 600 nm, primary screen (AID 1175); conditions: PfDHODH enzyme, DCIP absorbance 600 nm; higher = more signal, called active from +8 up or from −8 down;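 further: recombinant parasite enzyme with a five histidine tag at its C terminus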
Chain of Dihydroorotate dehydrogenase (quinone), mitochondrial (Plasmodium falciparum (isolate 3D7)) (Q08210 whole entry, looked up): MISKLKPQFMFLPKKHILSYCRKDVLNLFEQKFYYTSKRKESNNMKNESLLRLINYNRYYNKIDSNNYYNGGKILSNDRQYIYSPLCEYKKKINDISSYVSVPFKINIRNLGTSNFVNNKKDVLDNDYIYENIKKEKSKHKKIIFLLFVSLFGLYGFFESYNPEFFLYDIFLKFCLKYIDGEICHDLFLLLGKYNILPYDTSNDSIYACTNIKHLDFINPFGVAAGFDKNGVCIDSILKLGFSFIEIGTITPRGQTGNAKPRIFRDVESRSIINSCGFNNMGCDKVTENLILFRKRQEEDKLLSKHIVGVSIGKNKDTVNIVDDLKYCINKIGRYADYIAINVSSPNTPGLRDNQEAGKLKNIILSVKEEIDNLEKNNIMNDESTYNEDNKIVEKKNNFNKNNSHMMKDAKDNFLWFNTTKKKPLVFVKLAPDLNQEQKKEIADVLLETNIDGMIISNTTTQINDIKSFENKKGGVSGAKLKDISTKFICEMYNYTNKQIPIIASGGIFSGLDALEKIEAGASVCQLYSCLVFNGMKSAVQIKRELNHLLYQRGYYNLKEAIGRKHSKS

[5] = inhibition of PAO1 biofilm formation – strain PAO1, LB-PBS medium, absorbance 600 nm, primary screen (AID 1176); conditions: P. aeruginosa PAO1 growth/biofilm, A600, 12 h; higher = more signal
[6] = growth modulation of vineyard yeast isolate – strain RM11-1a, OD600, basal, 24 h, primary screen (AID 1177);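 further: cultures grown under basal conditions with no added stressor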; conditions: S. cerevisiae RM11-1a growth, OD600, 24 h; higher = more signal, called active from +8 up or from −8 down
[7] = growth of efflux-deficient E. coli DRC39 – strain DRC39, OD650, 24 h, E. coli filamentation inducers, primary screen (AID 1178);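 further: growth measured as culture turbidity by optical density at 650 nm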; conditions: E. coli DRC39 acrAB, higher = more signal, called active from +8 up or from −8 down
[8] = growth of efflux-deficient E. coli DRC39 – strain DRC39, OD650, 48 h, E. coli filamentation inducers, primary screen (AID 1179);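 further: screen aims at cell division blockers that make cells filament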; conditions: E. coli DRC39 delta-acrAB growth, higher = more signal, called active from +8 up or from −8 down
[9] = viability profiling in RPMI8226 myeloma cells – cell-based, resazurin fluorescence, basal, 24 h, PK04 Diversity Set, profiling panel (AID 1180); conditions: higher = more signal;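 further: RPMI8826 multiple myeloma cell line at 5000 cells per well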
[10] = target: E3 ubiquitin-protein ligase XIAP (Homo sapiens) (UniProt P98170); assay: small molecules binding XIAP protein – biophysical, small-molecule microarray, fluorescence 635 nm, primary screen (AID 1181); conditions: higher = more signal;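 further: score merges 667 nm emission and signal to noise over triplicate slides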
Chain of E3 ubiquitin-protein ligase XIAP (Homo sapiens) (P98170 whole entry, looked up, the tested form may be a part): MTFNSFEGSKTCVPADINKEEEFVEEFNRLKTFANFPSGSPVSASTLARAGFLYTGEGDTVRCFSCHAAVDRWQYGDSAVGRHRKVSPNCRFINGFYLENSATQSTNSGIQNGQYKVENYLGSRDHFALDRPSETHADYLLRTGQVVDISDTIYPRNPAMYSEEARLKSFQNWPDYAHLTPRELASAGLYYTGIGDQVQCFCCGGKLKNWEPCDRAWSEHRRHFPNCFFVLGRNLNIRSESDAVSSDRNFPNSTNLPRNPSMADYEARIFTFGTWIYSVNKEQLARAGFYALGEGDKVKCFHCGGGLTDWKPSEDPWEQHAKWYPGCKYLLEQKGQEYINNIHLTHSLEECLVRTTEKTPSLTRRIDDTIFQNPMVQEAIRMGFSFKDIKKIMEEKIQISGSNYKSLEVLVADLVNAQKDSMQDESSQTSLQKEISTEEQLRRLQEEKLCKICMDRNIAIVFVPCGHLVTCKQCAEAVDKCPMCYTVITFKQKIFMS

[11] = test system: XIP peptide (Xip251-270) binding; assay: XIP fragment 251-270 binding compounds – biochemical, small-molecule microarray, fluorescence 635/667 nm, 0.1 µg/mL protein, primary screen (AID 1182); conditions: fluorescent protein binding, 635 nm, higher = more signal, called active from +8 up or from −8 down
[12] = test system: XIP peptide (Xip251-270); assay: compounds binding XIP fragment 251-270 – biochemical, small-molecule microarray, fluorescence 635/667 nm, 0.5 µg/mL protein, primary screen (AID 1183); conditions: fluorescence 635 nm, higher = more signal
[13] = blood-stage malaria parasite viability loss – strain 3D7, DAPI fluorescence, 100 nL, primary screen (AID 1184);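 further: parasites grown inside human red blood cells in medium with human serum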; conditions: P. falciparum 3D7 growth, 3 d, higher = more signal
[14] = target: Homeobox protein Hox-A13 (Mus musculus) (UniProt Q62424); assay: disruptors of Hoxa13 oligonucleotide interaction – biochemical, fluorescence polarization, labeled oligonucleotide, primary screen (AID 1185); conditions: Hoxa13:DNA binding, 15 min, higher = more signal, called active from +8 up or from −8 down
Chain of Homeobox protein Hox-A13 (Mus musculus) (Q62424 whole entry, looked up): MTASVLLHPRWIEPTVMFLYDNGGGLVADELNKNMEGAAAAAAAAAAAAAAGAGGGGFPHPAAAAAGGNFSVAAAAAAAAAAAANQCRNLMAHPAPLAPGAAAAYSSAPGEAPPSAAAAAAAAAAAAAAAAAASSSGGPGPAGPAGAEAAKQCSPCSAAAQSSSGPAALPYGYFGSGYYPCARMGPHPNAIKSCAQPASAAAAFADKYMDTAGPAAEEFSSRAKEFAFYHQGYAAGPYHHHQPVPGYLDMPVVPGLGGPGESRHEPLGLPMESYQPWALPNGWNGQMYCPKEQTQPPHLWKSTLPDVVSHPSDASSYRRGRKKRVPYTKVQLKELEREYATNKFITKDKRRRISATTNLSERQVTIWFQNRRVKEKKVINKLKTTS

[15] = blockers of DNA damage checkpoint Chk1 activation – imaging, HeLa, hydroxyurea, phospho-Chk1 antibody, percent positive cells, primary screen (AID 1186); conditions: hydroxyurea-induced phospho-Chk1 immunofluorescence imaging, higher = more signal
[16] = blockers of DNA damage checkpoint Chk1 activation – imaging, HeLa, hydroxyurea, phospho-Chk1 nuclear intensity, primary screen (AID 1187); conditions: hydroxyurea-induced phospho-Chk1 immunofluorescence imaging, higher = more signal

Structure (SMILES)	z-score [1]	z-score [2]	z-score [3]	composite z-score [4]	z-score [5]	z-score [6]	z-score [7]	z-score [8]	z-score [9]	composite z-score [10]	composite z-score [11]	composite z-score [12]	z-score [13]	z-score [14]	z-score [15]	z-score [16]
COCCCNC(=O)[C@@]1(Cc2ccccc2CN=[N+]=[N-])N=C(c2ccc(OCCCO)cc2)O[C@H]1c1ccccc1CN=[N+]=[N-]	0.122	-1.03 (inactive)	-1.92 (inactive)	1.06 (inactive)	0.218 (inactive)	-0.016 (inactive)	2.15 (inactive)	0.707 (inactive)	-4.14	0.244	1.01 (inactive)	0.443	-2.23	-4.09 (inactive)	-0.485 (inactive)	-0.763 (inactive)
CCCC1(C(=O)OC)C=C2C(=C(c3ccccc3)C(=O)C2C)CN1 (centres undefined)	-0.913	0.629 (inactive)	-1.85 (inactive)	-1.68 (inactive)	0.246 (inactive)	-0.0834 (inactive)	-0.0785 (inactive)	-0.181 (inactive)	-0.77	0.192	0.774 (inactive)	0.871	-0.105	-8.64 (active)	-0.323 (inactive)	-0.277 (inactive)
CC(C)CCC[C@@H](C)[C@H]1CC[C@@]2(C)C3=C(CC[C@]12C)[C@@]1(C)CC[C@H](OC(=O)c2ccc(C(F)(F)F)nc2)C(C)(C)C1CC3 (some centres undefined)	0.305	-0.473 (inactive)	0.175 (inactive)	-1.08 (inactive)	0.188 (inactive)	-2.03 (inactive)	0.634 (inactive)	0.762 (inactive)	0.605	-0.161	0.106 (inactive)	-0.176	-0.145	-1.23 (inactive)	-0.887 (inactive)	-0.365 (inactive)
CC1CC/C=C\[C@H]2OC34C=CCN(Cc5ccccc5)C(=O)[C@H]3N(C(C)CO)C(=O)[C@@H]4C2C(=O)O1 (some centres undefined)	0.36	-1.39 (inactive)	0.678 (inactive)	-0.166 (inactive)	-0.525 (inactive)	-0.0642 (inactive)	0.492 (inactive)	1 (inactive)	0.233	0.0772	-0.49 (inactive)	0.0057	-0.562	-5.87 (inactive)	-0.682 (inactive)	-0.602 (inactive)
O=C(NCc1ccccc1)[C@@H]1c2ccccc2C(=O)N(C2Cc3ccccc3C2)[C@H]1c1ccc(CO)cc1	-0.786	0.848 (inactive)	-0.139 (inactive)	0.211 (inactive)	0.581 (inactive)	0.644 (inactive)	0.0426 (inactive)	-0.15 (inactive)	0.12	-0.133	0.72 (inactive)	0.731	-0.276	-2.13 (inactive)	0.26 (inactive)	-0.16 (inactive)
C#CCNCc1ccccc1	-0.0158	-1.11 (inactive)	0.642 (inactive)	-0.631 (inactive)	-0.677 (inactive)	-0.389 (inactive)	-0.758 (inactive)	-0.624 (inactive)	0.353	-0.0848	-0.609 (inactive)	0.118	-0.158	-0.0595 (inactive)	0.213 (inactive)	-0.392 (inactive)
COCCOC(=O)N1C(=O)[C@@]2(c3cc(C#CC4(O)CCCCCC4)ccc31)[C@H](C(=O)Nc1nc3ccccc3s1)[C@H]1C(=O)O[C@H](c3ccccc3)[C@H](c3ccccc3)N1[C@@H]2c1ccc(OCCO)cc1	-0.0451	1.16 (inactive)	-0.584 (inactive)	0.901 (inactive)	2.69 (inactive)	3 (inactive)	-0.451 (inactive)	-0.976 (inactive)	-0.523	0.0073	-0.148 (inactive)	0.712	-1.71	0.447 (inactive)	-0.086 (inactive)	-0.0454 (inactive)
COc1ccc([Si](C)(C)[C@H]2[C@H](CC(=O)N3CCC[C@H]3CO)O[C@@]3(C(=O)N(Cc4cccc(N5CCOC5=O)c4)c4ccccc43)[C@@H]2C)cc1	0.22	-0.338 (inactive)	-0.133 (inactive)	-3.32 (inactive)	-0.249 (inactive)	0.177 (inactive)	0.181 (inactive)	-0.109 (inactive)	-0.699	-0.0839	0.991 (inactive)	0.672	-1.42	-4.71 (inactive)	0.835 (inactive)	0.936 (inactive)
C=CC[C@@]1(C(=O)N2CCCCC2)N=C(c2ccc(OCCCO)cc2)O[C@@H]1c1ccccc1N=[N+]=[N-]	-0.355	-1.02 (inactive)	-1.62 (inactive)	0.479 (inactive)	0.302 (inactive)	0.597 (inactive)	0.985 (inactive)	-0.682 (inactive)	-0.963	0.13	0.195 (inactive)	0.602	-1.94	-2.64 (inactive)	-0.679 (inactive)	-0.667 (inactive)
